Results as given in PubChem BioAssay AID1159580 (chemical genetic matrix, 2015).
Among all 5,500 compounds or so, about 2,000 (36%) were called active. Inconclusive results (about 18%) are left out. No stated cut-off is given here; in the data, active means normalized growth mostly below about 0.91 (no sharp cut-off); inconclusive means no clear call, values can overlap the other calls; inactive means mostly above about 0.92. The list shows a part of the results.

Test: chemical genetic growth profiling, strain panel (AID 1159580);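 further: tested at 20 µM; growth read once vehicle control cultures reached saturation at 30 °C; 1 = growth at the plate median or of vehicle wells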
Conditions: S. cerevisiae deletion strains, growth OD

Measured: normalized growth

COC1=CC(=O)C(O)=C/C1=C\C=C\c1ccccc1
active: locus YAL021C, strain ccr4, stronger effect = lower value 0.0637 | locus YAL026C, strain drs2, stronger effect = lower value 0.0627 | locus YAL030W, strain snc1, stronger effect = lower value 0.0587 | locus YBL061C, strain skt5, stronger effect = lower value 0.0684 | locus YBR009C, strain hhf1, stronger effect = lower value 0.0623 | locus YBR023C, strain chs3, stronger effect = lower value 0.075 | locus YBR171W, strain sec66, stronger effect = lower value 0.0792 | locus YBR231C, strain swc5, stronger effect = lower value 0.0663 | locus YBR279W, strain paf1, stronger effect = lower value 0.068 | locus YCL011C, strain gbp2, stronger effect = lower value 0.0594 | locus YCL016C, strain dcc1, stronger effect = lower value 0.0807 | locus YCL061C, strain MRC1, stronger effect = lower value 0.0651 | locus YCL069W, strain vba3, stronger effect = lower value 0.064 | locus YCR088W, strain abp1, stronger effect = lower value 0.0619 | locus YDL005C, strain med2, stronger effect = lower value 0.0757 | locus YDL040C, strain nat1, stronger effect = lower value 0.244 | locus YDR001C, strain nth1, stronger effect = lower value 0.0607 | locus YDR069C, strain doa4, stronger effect = lower value 0.068 | locus YDR137W, strain rgp1, stronger effect = lower value 0.292 | locus YDR159W, strain sac3, stronger effect = lower value 0.166 | locus YDR195W, strain ref2 0.115 | locus YDR297W, strain sur2, stronger effect = lower value 0.0591 | locus YDR334W, strain swr1, stronger effect = lower value 0.0652 | locus YDR335W, strain msn5, stronger effect = lower value 0.0631 | locus YDR392W, strain spt3, stronger effect = lower value 0.0929 | locus YEL003W, strain gim4, stronger effect = lower value 0.0583 | locus YEL037C, strain rad23, stronger effect = lower value 0.0597 | locus YEL061C, strain CIN8 (second series), stronger effect = lower value 0.064 | locus YER015W, strain faa2, stronger effect = lower value 0.0626 | locus YER016W, strain bim1, stronger effect = lower value 0.0792 | locus YER111C, strain swi4, stronger effect = lower value 0.076 | locus YER155C, strain BEM2 (second series), stronger effect = lower value 0.0935 | locus YFR010W, strain ubp6, stronger effect = lower value 0.0686 | locus YGL167C, strain pmr1, stronger effect = lower value 0.0977 | locus YGL173C, strain kem1, stronger effect = lower value 0.0694 | locus YGL227W, strain vid30, stronger effect = lower value 0.0665 | locus YGL240W, strain doc1, stronger effect = lower value 0.0868 | locus YGL253W, strain hxk2, stronger effect = lower value 0.0562 | locus YHR013C, strain ard1, stronger effect = lower value 0.205 | locus YHR027C, strain rpn1, stronger effect = lower value 0.064 | locus YHR030C, strain SLT2, stronger effect = lower value 0.114 | locus YHR079C, strain IRE1, stronger effect = lower value 0.111 | locus YHR142W, strain chs7, stronger effect = lower value 0.0751 | locus YJL092W, strain hpr5, stronger effect = lower value 0.0609 | locus YJL095W, strain BCK1 (second series), stronger effect = lower value 0.0603 | locus YJL095W, strain BCK1, stronger effect = lower value 0.104 | locus YJL115W, strain asf1, stronger effect = lower value 0.0766 | locus YJL129C, strain trk1, stronger effect = lower value 0.0861 | locus YJL154C, strain vps35, stronger effect = lower value 0.0623 | locus YJL164C, strain tpk1, stronger effect = lower value 0.0609 | locus YJL166W, strain qcr8, stronger effect = lower value 0.0637 | locus YJL187C, strain SWE1, stronger effect = lower value 0.0601 | locus YJR066W, strain TOR1, stronger effect = lower value -0.00301 | locus YKL160W, strain elf1, stronger effect = lower value 0.073 | locus YKR026C, strain gcn3, stronger effect = lower value 0.0653 | locus YKR091W, strain srl3, stronger effect = lower value 0.0623 | locus YLL001W, strain dnm1, stronger effect = lower value 0.0646 | locus YLL026W, stronger effect = lower value 0.0594 | locus YLL041C, strain sdh2, stronger effect = lower value 0.0594 | locus YLR027C, strain aat2, stronger effect = lower value 0.0574 | locus YLR113W, strain HOG1, stronger effect = lower value 0.173 | locus YLR221C, strain rsa3, stronger effect = lower value 0.0618 | locus YLR258W, strain gsy2, stronger effect = lower value 0.0601 | locus YLR262C, strain YPT6 (second series), stronger effect = lower value 0.0834 | locus YLR320W, strain mms22, stronger effect = lower value 0.0845 | locus YLR342W, strain FKS1, stronger effect = lower value 0.0656 | locus YLR357W, strain rsc2, stronger effect = lower value 0.127 | locus YLR370C, strain arc18, stronger effect = lower value 0.0611 | locus YLR384C, strain iki3, stronger effect = lower value 0.0607 | locus YML120C, strain ndi1, stronger effect = lower value 0.0568 | locus YMR058W, strain fet3, stronger effect = lower value 0.0632 | locus YMR125W, strain sto1, stronger effect = lower value 0.0692 | locus YMR129W, stronger effect = lower value 0.0614 | locus YMR205C, strain PFK2, stronger effect = lower value 0.088 | locus YMR231W, strain pep5, stronger effect = lower value 0.068 | locus YNL071W, strain lat1, stronger effect = lower value 0.0619 | locus YNL183C, strain NPR1, stronger effect = lower value -0.000893 | locus YNL209W, strain ssb2, stronger effect = lower value 0.0644 | locus YNL248C, strain rpa49, stronger effect = lower value 0.0693 | locus YNL322C, strain KRE1 (second series), stronger effect = lower value 0.068 | locus YNR049C, strain mso1, stronger effect = lower value 0.0603 | locus YOR001W, strain rrp6, stronger effect = lower value 0.069 | locus YOR070C, strain gyp1, stronger effect = lower value 0.0623 | locus YOR080W, strain dia2, stronger effect = lower value 0.0977 | locus YOR083W, strain WHI5, stronger effect = lower value 0.0654 | locus YOR106W, strain vam3, stronger effect = lower value 0.0683 | locus YOR231W, strain MKK1, stronger effect = lower value 0.109 | locus YOR265W, strain rbl2, stronger effect = lower value 0.0614 | locus YOR270C, strain vph1, stronger effect = lower value 0.0968 | locus YOR290C, strain snf2, stronger effect = lower value 0.0813 | locus YPL051W, strain arl3, stronger effect = lower value 0.0697 | locus YPL078C, strain atp4, stronger effect = lower value 0.0641 | locus YPL106C, strain sse1, stronger effect = lower value 0.102 | locus YPL240C, strain hsp82, stronger effect = lower value 0.0581 | locus YPL256C, strain CLN2, stronger effect = lower value 0.131
